Experimental findings from PubChem BioAssay (NCI) are described below.

The panel holds about 83,000 compounds, 20% with a hit somewhere; the sample as a whole holds those more often.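 A percent growth of 40 corresponds to 60% growth inhibition; 0 means no net growth; -100 means all cells died. Active threshold: below 10.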 A number with no mark means an inactive call. Activity calls are given as the source filed them.

Assay in all cases: NCI-60 one-dose screen, 48 h (100 = growth as untreated, 0 = no growth, -100 = all killed)
Common to all, as to settings: 10 µM unless noted

Assay [1] deals with DU-145 prostate.
Assay [2] has as its system K-562 leukemia.
Assay [3] has as its system MALME-3M melanoma.
The subject of assay [4] is MDA-MB-231 breast.
Assay [5] deals with RXF 393 renal.
Assay [6] deals with SF-268 CNS.
For assay [7], the system named is SF-295 CNS.
For assay [8], the system named is SF-539 CNS.
The test system of assay [9] is UACC-257 melanoma.
For assay [10], the system named is M14 melanoma.
Assay [11] deals with HCT-15 colon.
In assay [12] the test system is HT29 colon.
Assay [13] deals with SNB-75 CNS.
Assay [14] concerns SNB-19 CNS.
In assay [15] the test system is U251 CNS.
Assay [16] has as its system PC-3 prostate.
For assay [17], the system named is SK-MEL-5 melanoma.
Assay [18] has as its system UACC-62 melanoma.
The test system of assay [19] is LOX IMVI melanoma.
Assay [20] deals with SK-MEL-28 melanoma.

With `O[C@@H]1CCO[C@H](c2ccc3ccccc3c2)C1`, the growth in [1] is 102%; in assay [2], 98.3%; in assay [3], 96.7%; in assay [4] it was 104%; in assay [5], 97%; in assay [6], 96.2%. The growth is 102% in [7]; 98.9% in [8]; 98.5% in [9]; 101% in [10]; 85.9% in [11]; 100% in assay [12]. The growth was 97.2% in assay [13]; 101% in assay [14]; 96.7% in assay [15]; 95.5% in assay [16]; 102% in assay [17]; 100% in assay [18]. The growth in assay [19] is 102%; in assay [20], 111%.

In the case of `COc1ccccc1P(c1ccccc1OC)c1ccccc1OC`, the growth is 109% in [1]; 107% in [2]; 104% in [3]; 101% in assay [4]; 102% in [5]; 109% in assay [6]. The growth is 97.3% in [7]; 101% in assay [8]; 78.1% in assay [9]; 101% in assay [10]; 104% in assay [11]; 92.2% in [12]. Besides, the growth was 98% in assay [13]; 75.7% in [14]; 95.7% in assay [15]; 80% in assay [16]; 88.6% in assay [17]; 90% in [18]. Besides, the growth in assay [19] is 85.4%; in [20], 117%.

In the case of `Cc1cc(SCc2ccc(Cl)cc2Cl)nc(SCc2ccc(Cl)cc2Cl)n1`, the growth was 105% in [1]; 110% in [2]; 88.9% in [3]; 101% in assay [4]; 108% in [5]; 102% in assay [6]. Also, the growth in assay [7] was 95.8%; in assay [8] it was 98%; in assay [9] it was 98.8%; in assay [10], 97.5%; in [11], 93%; in assay [12], 97.9%. The growth was 96.1% in assay [13]; 111% in assay [14]; 105% in assay [15]; 108% in assay [16]; 96.1% in assay [17]; 102% in [18]. Further, the growth in assay [19] is 99.5%; in [20], 98.8%.

For the compound `Oc1ccc(Cl)cc1Sc1cc(Cl)ccc1O`, the growth in assay [1] is 98.9%; in assay [2], 93.3%; in assay [3], 86.2%; in [4] it was 96.4%; in assay [5], 62%; in assay [6] it was 87.8%. In addition, the growth in [7] was 108%; in [8], 97.6%; in assay [9] it was 94.7%; in [10] it was 95.8%; in assay [11] it was 92.9%; in assay [12] it was 102%. Moreover, the growth in [13] is 63.4%; in assay [14], 95.1%; in assay [15], 93.9%; in assay [16] it was 89.6%; in [17], -14.2% (active); in assay [18] it was 58.8%. The figures for the growth in assay [19] and in assay [20] were 88.1% and 52.5%, respectively.

With `CCCCCCCCCCCCCCCCCCNCc1ccc(Cl)cc1`, the growth is -91.3% (active) in [1]; -65.7% (active) in assay [2]; -57.6% (active) in assay [3]; -72.9% (active) in assay [4]; -74.4% (active) in [5]; -63.5% (active) in assay [6]. Besides, the growth in assay [7] was -46.8% (active); in assay [8], -88.1% (active); in [9] it was 38.9%; in assay [10], -72.2% (active); in assay [11], -87.1% (active); in assay [12], -94.7% (active). In addition, the growth in [13] was -60.9% (active); in assay [14], -67.6% (active); in assay [15] it was -84.8% (active); in [16], -89.3% (active); in assay [17] it was 11.8%; in assay [18], -46.7% (active). The results for the growth in assay [19] and in assay [20] were -74.6% (active) and 27.2%, respectively.

Turning to `C=C1C(=O)O[C@H]2[C@H]1CC/C(C(=O)NCCOCCOCC(=O)Nc1ccc(OC)c(C(N)=O)c1O)=C\CC[C@@]1(C)O[C@@H]21`, the growth in assay [1] was 101%; in assay [2], 82.6%; in [3] it was 86.9%; in assay [4], 100%; in [5], 59.6%; in assay [6], 89.4%. For the same compound, the growth in assay [7] was 104%; in [8], 90.7%; in assay [9] it was 69.4%; in [10], 99.3%; in assay [11] it was 101%; in assay [12] it was 88.1%. Also, the growth in [13] is 83.1%; in assay [14], 95.1%; in assay [15], 89.8%; in [16], 97%; in assay [17], 102%; in [18] it was 92.6%. The growth in assay [19] was 95.3%; in assay [20], 84.7%.

As for `Cc1nssc1=S`, the growth in assay [1] is 113%; in [2] it was 93.8%; in assay [3] it was 102%; in assay [4], 112%; in assay [5] it was 113%; in assay [6], 106%. Further, the growth in assay [7] was 99.7%; in assay [8] it was 101%; in assay [9], 102%; in assay [10], 88.2%; in [11] it was 104%; in assay [12] it was 102%. Further, the growth in assay [13] is 92.3%; in assay [14], 96.5%; in [15], 102%; in assay [16] it was 88.2%; in [17] it was 108%; in assay [18] it was 104%. Also, the figures for the growth in assay [19] and in assay [20] were 89.4% and 101%, respectively.

With `C[C@]12O[C@H]1[C@H](O)c1c(cc(O)c3c1C(=O)c1cccc(O)c1-3)C2=O`, the growth in [1] was 111%; in assay [2], 93.9%; in [3] it was 100%; in assay [4], 94%; in [5] it was 123%; in [6] it was 107%. Moreover, the growth is 102% in assay [7]; 99.6% in assay [8]; 89% in assay [9]; 89.8% in assay [10]; 103% in assay [11]; 92.9% in assay [12]. For the same compound, the growth in assay [13] is 86.3%; in [14], 104%; in assay [15], 97.6%; in assay [16] it was 87.3%; in assay [17], 97.7%; in [18] it was 88.2%. Further, the growth in [19] was 87.8%; in [20] it was 107%.
